# From PubChem BioAssay
# In the library only some 0.9% were active in any assay of this set; here they are far more common.
# Calb FLC: C. albicans growth inhibition with fluconazole, primary screen, CaCi-2 strain, Alamar Blue fluorescence. AID 1979, 2009. C. albicans CaCi-2 (fluconazole-resistant clinical isolate) + fluconazole, 48 h. 300,000 compounds, 0.57% hits. growth inhibition, % (no concentration beside the values);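 active means growth inhibition above about 58% in most replicates, limit read from the data, passing the limit was not always enough; inconclusive means exactly half the replicates above a set limit; inactive means most replicates below a set limit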;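 further: all wells also contain fluconazole at 8 µg/ml as a sub-toxic cotreatment; 0% = median of DMSO wells and 100% = median of geldanamycin control wells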
# E coli growth-1: E. coli V3065 growth inhibition, primary screen, counter-screen for AddAB inhibitor project, absorbance, OD600; AID 449728, 2010; inhibition, % at 11.9 µM; 18 h; 330,000 compounds, 0.27% hits;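 active means inhibition above the campaign's mean inhibition across all tested compounds plus 3 SD, cut at about 9.9% in these data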;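 further: uninfected addAB+ strain grown without phage in ampicillin broth; 0% = DMSO wells and 100% = ciprofloxacin 0.95 µg/ml wells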
# Tat transport: E. coli Tat export inhibitors, primary screen, MC4100, TorA-mCherry reporter, fluorescence, single point; inhibition, % at 10 µM; 340,000 compounds, 0.036% hits;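 active means mean replicate inhibition at least 50% and at least half of replicates individually reaching 50%; inconclusive means only one of the two criteria met; inactive means neither criterion met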;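 further: exported cargo escapes ClpAP degradation while cytoplasmic cargo is degraded and loses fluorescence; 0% = median of neutral control wells and 100% = median of NaSCN control wells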
# phage Ecoli inh: growth loss of phage-infected E. coli, primary screen, RecBCD inhibitor project, absorbance, with phage, HTS | 360,000 compounds, 0.26% hits | inhibition, % at 11.9 µM; in the data active means inhibition above about 11%
# AddAB inh: growth inhibition of E. coli expressing H. pylori AddAB, primary screen, AddAB inhibitor project, absorbance; inhibition, % at 11.9 µM; 330,000 compounds, 0.29% hits; in the data active means inhibition above about 12%;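 further: 0% = vehicle wells of infected cells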
# E coli growth-2: E. coli growth inhibition, primary screen, OD600; Escherichia coli growth, 23 h; stronger effect = lower value; OD600 absorbance (no concentration beside the values); 330,000 compounds, 0.21% hits; AID 1053175, 2014;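 active means OD600 absorbance below the run mean of sample wells minus 3.6 SD, in any replicate, cut at about 0.56 in these data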
# The depositor's hits bear a star; ? = inconclusive; . = not tested or not shown.
SMILES,Calb FLC,E coli growth-1,Tat transport,phage Ecoli inh,AddAB inh,E coli growth-2
CCOC(=O)C(=NC1CCS(=O)(=O)C1)NNc1ccc(Br)cc1 (stereo not drawn),112*,1,-9,3,0,0.68
O=C(NN=Cc1ccc2c(c1)OCO2)c1cc(-c2ccncc2)nc2ccccc12,.,.,.,.,.,0.69
O=C(NN=Cc1sc(N2CCOCC2)nc1-c1ccccc1)c1cccc(S(=O)(=O)N2CCOCC2)c1,.,.,.,.,.,0.68
COc1cc2ccccc2cc1C(=O)N(CCN(C)C)c1nc2ccc(Br)cc2s1,102*,-2,4,-1,0,0.68
CCCCN(C)CCOc1ccccc1OCC,?,-3,0,2,0,0.065*
Cc1ccc(-n2c(-c3ccccc3)c[n+]3c2CCc2ccccc2-3)c(C)c1,102*,1,1,4,1,0.65
O=C1NN(c2ccc(F)cc2)C(=O)/C1=C/c1cccs1,101*,2,-1,5,1,0.69
Cc1noc2ncnc(Sc3ccc(Br)cc3)c12,108*,0,-7,2,0,0.65
CCNC(=S)NNC(=O)c1cc(-c2cccc(OC)c2)nc2ccccc12,22,-2,-8,2,1,0.7
O=C(Nc1ccc([N+](=O)[O-])cc1)c1ccccc1F,8,0,6,1,5,0.67
Cc1cc(-c2ccc(N=Nc3c(S(=O)(=O)O)cc4cc(S(=O)(=O)O)cc(N)c4c3O)c(C)c2)ccc1N=Nc1c(S(=O)(=O)O)cc2cc(S(=O)(=O)O)cc(N)c2c1O,.,-35,.,.,-24,.
COc1ccc2[nH]c3c(NCc4ccco4)ncnc3c2c1,11,6,.,.,5,0.62
C[n+]1c2n(c3ccccc31)N=C(c1ccc(-c3ccccc3)cc1)CS2,103*,2,17,6,6,0.3*
Oc1c(C(Nc2cccc(C(F)(F)F)c2)c2ccncc2)ccc2cccnc12 (stereo not drawn),93*,-9,4,1,-7,0.65
N#CC(=NNc1ccc(Cl)cc1)C(N)=S,.,.,.,.,.,0.45*
CC(C)(C)c1ccc(-c2cn(-c3ccc(Br)cc3)c3[n+]2CCCS3)cc1,102*,.,17,6,.,0.6
O=C(N/N=C/c1ccccc1O)c1cccc(C(F)(F)F)c1,80*,-4,-7,4,4,.
C=CCNC(=S)Nc1sc2c(c1C(=O)OCC)CC(C)(CC)OC2 (stereo not drawn),98*,-1,0,3,1,0.73
CCCCCOc1ccc(Br)cc1CSC(=N)N,-12,.,-8,7,.,0.48*
O=C(CCC(=O)Nc1ccc(Cl)cc1Cl)NN=Cc1ccc([N+](=O)[O-])o1,.,.,.,.,.,0.41*
O=S(=O)(c1ccc(Cl)c(Cl)c1)c1snnc1-c1ccccc1,95*,.,-2,.,.,0.67
N#CC(=NO)c1nc(-c2ccccc2)cs1,.,.,.,.,.,0.67
Cc1ccc(N2C(=O)N3C(c4cccc(C)c4)C4C(=O)N(Cc5ccccc5)C(=O)C4[C@]3(C)C2=O)cc1 (stereo partly drawn),.,.,.,.,.,0.7
Cc1nn(-c2ccccc2)c(N2CCCC2)c1C=NNc1ccc(S(N)(=O)=O)cc1[N+](=O)[O-],.,.,.,.,.,0.75
Cc1noc(NS(=O)(=O)c2ccc(N/C=C\C(=O)c3ccncc3)cc2)c1C,0,4,5,3,10,0.69
SMILES,Calb FLC,E coli growth-1,Tat transport,phage Ecoli inh,AddAB inh,E coli growth-2
O=C(NCc1cccnc1)c1ccc(-c2ccccc2[N+](=O)[O-])o1,-11,-3,-5,2,5,0.64
O=C(c1cc(O)c(O)c([N+](=O)[O-])c1)c1ccccc1F,.,-1,57*,3,-1,0.7
O=[N+]([O-])c1ccccc1/C=C/C=Nn1c(-c2ccc(Cl)cc2)n[nH]c1=S,.,.,.,.,.,0.71
O=C1CC(c2ccc(S(=O)(=O)NC3CC3)cc2)CN1 (stereo not drawn),12,-1,-7,3,3,0.74
Cc1ccc2[nH]c(C)c(/C=C/c3cc[n+](C)cc3)c2c1,94*,.,2,0,.,0.62
COC(=O)CCCCCCCCCC[N+]1(C)CCCCC1,2,0,1,3,6,0.61
O=C(CC(=O)c1cc(Cl)ccc1O)c1ccccc1,34,-2,-14,-3,-3,0.48*
Cc1ccc(S(=O)(=O)NC(=O)Nc2ccc(N(C)C)cc2)cc1,87*,-1,-19,-5,-1,0.72
Cc1ccc(C=Nn2c(C3CCCCC3)n[nH]c2=S)o1,.,.,.,.,.,0.68
COc1ccc(NC(=O)NNC(=O)c2ccc3ccccc3c2O)c(OC)c1,10,7,6,12*,10,0.71
CCCCCC(=O)ON=C(C)c1ccn(S(=O)(=O)c2ccccc2)c1,.,.,.,.,.,0.7
COc1ccccc1CN1C(=O)C2Cc3c([nH]c4ccccc34)C(C)(C)N2C1=O (stereo not drawn),.,.,.,.,.,0.66
OCCN1CCN(Cc2cc(Cl)c3cccnc3c2O)CC1,103*,-4,4,0,-2,0.64
CC1CCCCC1NC(=O)C1CCCN(S(=O)(=O)c2ccc(-n3cnnn3)cc2)C1 (stereo not drawn),24,-1,-4,2,2,0.65
COc1ccc(C2=CSC3=NNC4(CCCCC4)NN23)cc1,112*,3,5,2,2,0.67
CCCC(=O)O[C@]1(C(=O)CO)CCC2C3CCC4=CC(=O)CC[C@]4(C)C3C(O)C[C@@]21C (stereo partly drawn),.,.,.,.,.,0.68
NC(=O)c1cc(C(=O)c2ccc(Cl)cc2Cl)c[nH]1,1,1,-13,2,3,0.5*
O=C1CC2c3c(cccc3CN1Cc1ccccc1Cl)CC(O)C2O (stereo not drawn),.,.,.,.,.,0.69
Cc1oc(-c2cccs2)nc1CN1CCN(Cc2ccc(F)c(F)c2)C(CCO)C1 (stereo not drawn),84*,0,-2,1,-2,0.65
O=C(CN1C(=O)SC(=Cc2ccc(O)cc2)C1=O)c1ccccc1,.,.,.,.,.,0.71
COc1ccc(CC(=O)NN=C(C)c2cccc(NC(=O)C3CC3)c2)cc1,.,.,.,.,.,0.66
CCn1ccc2cc(OC)ccc2c1=S,-40,2,-2,4,5,0.7
CCC(C)OC(=O)C[N+](C)(C)CCOC1CC2CCC1(C)C2(C)C (stereo not drawn),87*,3,-1,3,3,0.67
O=C(COc1ccccc1)Nc1cccc(-c2nc3cc4ccccc4cc3[nH]2)c1,109*,4,2,6,6,0.63
COc1ccc(OC)c2[nH]c(C(=O)NN=Cc3ccccc3O)cc12,.,.,.,.,.,0.65
CN(C)C1C(=O)C(C(N)=O)=C(O)[C@@]2(O)C(=O)C3=C(O)c4c(O)ccc(Cl)c4C(O)C3CC12 (stereo partly drawn),.,.,.,.,.,0.063*
CCOC1OC(C(=O)N2CCN(C)CC2)=CC(c2ccc(Br)cc2)C1CCCO (stereo not drawn),.,.,.,.,.,0.66
O=S(=O)(c1ccc(Cl)s1)N1CCCc2cccc(O)c21,68*,1,5,4,2,0.72
Cc1ccc(NC(=O)Nc2cccc([N+](=O)[O-])c2)cc1F,-27,3,0,10,4,0.48*
CCn1cc(C(=O)OCC(=O)Nc2cccc(Cl)c2Cl)c(=O)c2ccc(C)nc21,106*,0,-7,4,3,0.68
